Test results: PubChem BioAssay (NCI)
Compounds without any hit were thinned out: in the full panel of roughly 83,000, 20% have a hit.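 Step 1: grow cells in 96-well plates. Step 2: add test compound at a single concentration. Step 3: incubate 48 h. Step 4: record percent growth.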 A number with no mark means an inactive call. Activity calls are given as the source filed them. Rule for the calls: active = growth percent below 10; inactive = the rest.

Tests used:
Experiment in all cases: NCI-60 one-dose screen, 48 h (100 = growth as untreated, 0 = no growth, -100 = all killed)
Conditions in all cases: 10 µM unless noted
[1] = test system: NCI-H226 lung
[2] = test system: NCI-H322M lung
[3] = test system: HOP-62 NSCLC
[4] = test system: NCI-H460 lung
[5] = test system: HOP-92 NSCLC
[6] = test system: NCI-H522 lung
[7] = test system: A549/ATCC NSCLC
[8] = test system: 786-0 renal
[9] = test system: COLO 205 colon
[10] = test system: DU-145 prostate

Row | SMILES | growth [1] | growth [2] | growth [3] | growth [4] | growth [5] | growth [6] | growth [7] | growth [8] | growth [9] | growth [10]
1 | CNC(=O)c1cc(-c2ccc(NC(=O)Nc3ccc(N4CCOCC4)c(C(F)(F)F)c3)cc2)nc2cccnc12 | 54.8% | 71.7% | 80.6% | 23.9% | 57.2% | 65.5% | 51.6% | 25.9% | 84.7% | 69.6%
2 | Cc1cc(=O)oc2cc(OCCCOc3ccc(/C=C/C(=O)Nc4ccc(Cl)cc4)cc3)ccc12 | 79.5% | 83% | 90.2% | -6.83% (active) | 25.2% | 82.6% | 28.6% | 46.4% | 68.2% | 73.6%
3 | CN1CCN(Cc2ccc(NC(=O)c3cncc(C#Cc4cnc5ccc(N6CCSCC6)nn45)c3)cc2C(F)(F)F)CC1 | -24.7% (active) | -23.9% (active) | -31.1% (active) | -46.6% (active) | -48.6% (active) | -75.4% (active) | -24.5% (active) | -77.7% (active) | -87.9% (active) | -83.2% (active)
4 | CCCCN1C(=O)/C(=c2\sc3n(c2=O)C2C(NN=3)N(CC)C(=O)N2CC)c2cc(Cl)ccc21 (stereo not given) | 89.8% | 96.3% | 83.1% | 78.5% | 71.3% | 46.5% | 89.3% | 90.7% | 114% | 94.8%
5 | CCOC(=O)c1c(Nc2ccccc2)nn2c(N)c(C#N)c(-c3ccc(OC)cc3)nc12 | 42.3% | 95.5% | 61.3% | 61.5% | 47% | 83.3% | 69% | 32.8% | 96.3% | 66.3%
6 | CCCC(=O)NC(c1ccc(N(CC)CC)cc1)c1cc(C)c2cccnc2c1O (stereo not given) | 1.21% (active) | 27.8% | 17.4% | 1.53% (active) | 46.4% | 15.9% | 28.7% | 0.0799% (active) | 23.1% | 25.6%
7 | COc1ccccc1C(=O)CSc1nc(Nc2ccc(S(N)(=O)=O)cc2)c2ccccc2n1 | 94.9% | 82.6% | 86.7% | 85.1% | 89.6% | 90.5% | 98.5% | 91% | 107% | 96.9%
8 | COc1ccc([C@@H]2c3[nH]c4ccccc4c3CC3C(=O)N(C4CCN(Cc5c(F)cccc5F)CC4)CC(=O)N32)c(OC)c1 (stereo not given in full) | 57% [5.26 µM] | 83.4% [5.26 µM] | 54.8% [5.26 µM] | 65.7% [5.26 µM] | 18.8% [5.26 µM] | 67.6% [5.26 µM] | 50% [5.26 µM] | -35.9% [5.26 µM] (active) | 58.3% [5.26 µM] | 70.7% [5.26 µM]
9 | CO/N=C1\CCc2c(sc(NC(=O)c3cccc(C(F)(F)F)c3)c2C(N)=O)C1 | -10.4% (active) | 19.9% | -0.189% (active) | 2.77% (active) | -12.7% (active) | 26.5% | -9.56% (active) | 1.79% (active) | 72.6% | 52.9%
10 | Cn1ccnc1C(=O)/C=C/c1ccc(NC(=O)Nc2ccc(F)cc2)cc1 | 63.3% | 49.5% | 31% | 7.07% (active) | 78.2% | 14.7% | 36.4% | 27.3% | 49.5% | 35.1%
11 | CCCCCCNC(=O)Oc1ccc(/C(=C(/C)c2ccccc2)c2ccc(OCCN3CCCCCC3)cc2)cc1 | 76.7% | 87.5% | 78.6% | 6.58% (active) | 12.5% | 85% | 63.1% | -0.48% (active) | 21.7% | 68.2%
12 | CN(C)CCCOc1c2ccc(Cl)cc2nc2c1oc1ccccc12 | -0.673% (active) | -13.1% (active) | 7.02% (active) | 7.64% (active) | -4.3% (active) | -39.6% (active) | 10% | 6.22% (active) | -59.3% (active) | 5.28% (active)
13 | N#Cc1nc(-c2ccccc2)oc1S(N)(=O)=O | 103% | 100% | 111% | 93.3% | 77.3% | -44.5% (active) | 101% | 51.1% | 96.7% | 82.5%
14 | CCOc1ccc2nc(NC(=O)c3ccc(C(F)(F)F)cc3)sc2c1 | 107% | 107% | 118% | 101% | 139% | 94.4% | 101% | 99.6% | 117% | 105%
15 | OC1CCN(CCCOc2c3ccccc3nc3c2oc2ccccc23)CC1 | -31.2% (active) | -17% (active) | 5.52% (active) | 0.894% (active) | -11.8% (active) | -48.6% (active) | -12.2% (active) | 7.21% (active) | -63.8% (active) | 1.33% (active)
16 | O=C(N/N=C/c1ccc(Br)s1)c1[nH]c2ccc(Br)cc2c1-c1ccccc1 | 52.6% | 48.2% | 46.5% | 3.52% (active) | 46.6% | -38.5% (active) | 28.8% | 11.5% | -44.3% (active) | 18.6%
17 | Clc1ccc2c(NCCCN3CCOCC3)c3oc4ccccc4c3nc2c1 | 45.3% | 37.8% | 66.5% | 13.8% | 48.7% | 43.1% | 44.3% | 28.3% | 29.9% | 31.3%
18 | COc1ccc(/C=N/Nc2ccnc3cc(Cl)ccc23)cc1Cl | 69% | -64.1% (active) | -42.9% (active) | -79% (active) | -57.6% (active) | -73.7% (active) | -41.6% (active) | -94.9% (active) | -82.7% (active) | -57% (active)
19 | COc1cccc(-c2nn(-c3ccccc3)cc2-c2ccnc(N3CCN(C(=O)Nc4ccc(F)cc4)CC3)c2)c1 | 66.7% | 79.2% | 102% | 69.5% | 63.1% | 36.2% | 55.9% | 68.1% | 64.7% | 67.5%
20 | COc1ccc(/C=C/C(=O)c2ccc(NC(=O)CSc3nnc(-c4ccc5nc(-c6ccc(Cl)cc6)[nH]c5c4)o3)cc2)cc1 | 87.6% | 103% | 103% | 102% | 102% | 79.1% | 105% | 99.6% | 118% | 108%
21 | O=C1Nc2ccc(Cl)cc2/C1=C/c1ccc(OCC(=O)c2ccc(Br)cc2)cc1 | 78.7% | 84.7% | 68.4% | 94.7% | 72% | 95.9% | 102% | 103% | 98.5% | 103%
22 | CCOC(=O)c1c(Nc2ccccc2)nn2c(N)c(C#N)c(-c3ccc(F)cc3)nc12 | 90.6% | 101% | 91.7% | 86.8% | 99.5% | 90.5% | 96.1% | 80.8% | 93.4% | 83.2%
23 | Cc1nc2cnc(N)c(C#Cc3cncc(C(=O)Nc4ccc(Cl)c(C(F)(F)F)c4)c3)c2nc1C | 26.7% | 64.9% | 56.8% | 53.8% | -23.9% (active) | 89.5% | 56.6% | 64.3% | 28.5% | 69.4%
24 | O=C(CCN1C(=O)/C(=C/c2ccccc2)SC1=S)N1CCOCC1 | 104% | 87.2% | 114% | 99.3% | 94.6% | 58.3% | 101% | 82.6% | 119% | 77.3%
25 | OC1CCN(CCCOc2c3ccccc3nc3c2oc2ccc(Cl)cc23)CC1 | 11.1% | -1.27% (active) | 27% | 4.79% (active) | 14% | -51.4% (active) | 1.98% (active) | 11.7% | -13.1% (active) | 5.05% (active)
26 | CN(C)c1ccc(/C=C2\Cc3c(F)ccc(Br)c3C2=O)cc1 | 76.3% | 85.6% | 91.5% | 88.7% | 91.5% | 96.1% | 94.1% | 98.2% | 98.1% | 97.5%
